Test results published in the supplement of paper PMC11732987, “Enantioselective OTUD7B fragment discovery through chemoproteomics screening and high-throughput optimisation” (Communications Chemistry, 2025).

Assays:
Assay in all cases: log2 ratio of Biotin-Ahx-Ub-VS probe labelling (fragment/DMSO); higher = less target engagement (more negative = stronger competition), active = hit call of the paper (q ≤ 0.05, log2 ratio ≤ -1)
Conditions in all cases: compound concentration: 200 uM; treatment time: 3 h
USP19 = biological target: T1, USP19 (UniProt O94966)
T1 sequence (whole entry): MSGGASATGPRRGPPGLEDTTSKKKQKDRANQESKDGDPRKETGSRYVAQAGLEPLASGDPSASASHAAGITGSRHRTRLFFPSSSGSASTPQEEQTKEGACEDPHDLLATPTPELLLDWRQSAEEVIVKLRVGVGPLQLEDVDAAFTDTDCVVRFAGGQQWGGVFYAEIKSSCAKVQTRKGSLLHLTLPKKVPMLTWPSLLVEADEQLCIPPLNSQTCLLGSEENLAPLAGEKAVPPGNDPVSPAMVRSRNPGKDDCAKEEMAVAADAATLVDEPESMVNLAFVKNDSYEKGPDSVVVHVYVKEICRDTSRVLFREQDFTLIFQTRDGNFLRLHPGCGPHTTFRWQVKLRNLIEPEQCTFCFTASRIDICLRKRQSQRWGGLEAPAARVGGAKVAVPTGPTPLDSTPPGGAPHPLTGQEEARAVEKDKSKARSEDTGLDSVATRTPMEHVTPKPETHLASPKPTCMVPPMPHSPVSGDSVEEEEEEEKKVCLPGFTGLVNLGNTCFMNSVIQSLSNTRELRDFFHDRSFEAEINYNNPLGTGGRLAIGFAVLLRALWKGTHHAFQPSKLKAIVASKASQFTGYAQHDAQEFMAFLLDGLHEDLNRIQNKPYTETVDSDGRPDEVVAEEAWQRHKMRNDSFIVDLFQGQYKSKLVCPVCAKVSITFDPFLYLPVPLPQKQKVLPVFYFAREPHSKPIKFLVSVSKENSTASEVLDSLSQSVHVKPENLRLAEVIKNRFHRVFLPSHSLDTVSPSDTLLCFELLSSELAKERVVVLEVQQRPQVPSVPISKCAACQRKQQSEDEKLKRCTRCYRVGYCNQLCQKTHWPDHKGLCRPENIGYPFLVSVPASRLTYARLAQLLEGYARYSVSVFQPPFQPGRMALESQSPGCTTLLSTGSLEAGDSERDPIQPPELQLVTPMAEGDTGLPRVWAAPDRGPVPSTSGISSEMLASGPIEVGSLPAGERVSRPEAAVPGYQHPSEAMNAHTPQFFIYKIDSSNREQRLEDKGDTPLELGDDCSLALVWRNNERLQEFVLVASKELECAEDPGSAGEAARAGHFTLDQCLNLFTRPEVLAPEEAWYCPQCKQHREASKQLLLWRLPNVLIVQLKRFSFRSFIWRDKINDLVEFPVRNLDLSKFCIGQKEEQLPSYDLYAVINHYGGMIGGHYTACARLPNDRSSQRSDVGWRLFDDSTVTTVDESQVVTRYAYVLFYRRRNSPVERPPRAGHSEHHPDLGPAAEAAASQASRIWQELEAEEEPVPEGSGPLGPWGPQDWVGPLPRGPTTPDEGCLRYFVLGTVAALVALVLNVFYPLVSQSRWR
Procedure, shortened: (§1)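 HEK293T lysate (495 µg per sample, in Tris/CHAPS/IGEPAL buffer with protease inhibitors) was treated in triplicate with fragment at 200 µM or with DMSO for 3 h. It was then treated with Biotin-Ahx-Ub-VS (0.5 µM final) for 1 h. Labelled DUBs were NeutrAvidin-enriched, digested with LysC and trypsin, and run by diaPASEF LC-MS/MS. Spectronaut label-free quantities were global-median-normalised. Values are average log2 ratios fragment/DMSO by unpaired t-test, using proteins with ≥2 unique peptides.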

USP24 = USP24 (UniProt Q9UPU5)
Procedure, shortened: as §1

USP25 = biological target: T2, USP25 (UniProt Q9UHP3)
T2 sequence (whole entry): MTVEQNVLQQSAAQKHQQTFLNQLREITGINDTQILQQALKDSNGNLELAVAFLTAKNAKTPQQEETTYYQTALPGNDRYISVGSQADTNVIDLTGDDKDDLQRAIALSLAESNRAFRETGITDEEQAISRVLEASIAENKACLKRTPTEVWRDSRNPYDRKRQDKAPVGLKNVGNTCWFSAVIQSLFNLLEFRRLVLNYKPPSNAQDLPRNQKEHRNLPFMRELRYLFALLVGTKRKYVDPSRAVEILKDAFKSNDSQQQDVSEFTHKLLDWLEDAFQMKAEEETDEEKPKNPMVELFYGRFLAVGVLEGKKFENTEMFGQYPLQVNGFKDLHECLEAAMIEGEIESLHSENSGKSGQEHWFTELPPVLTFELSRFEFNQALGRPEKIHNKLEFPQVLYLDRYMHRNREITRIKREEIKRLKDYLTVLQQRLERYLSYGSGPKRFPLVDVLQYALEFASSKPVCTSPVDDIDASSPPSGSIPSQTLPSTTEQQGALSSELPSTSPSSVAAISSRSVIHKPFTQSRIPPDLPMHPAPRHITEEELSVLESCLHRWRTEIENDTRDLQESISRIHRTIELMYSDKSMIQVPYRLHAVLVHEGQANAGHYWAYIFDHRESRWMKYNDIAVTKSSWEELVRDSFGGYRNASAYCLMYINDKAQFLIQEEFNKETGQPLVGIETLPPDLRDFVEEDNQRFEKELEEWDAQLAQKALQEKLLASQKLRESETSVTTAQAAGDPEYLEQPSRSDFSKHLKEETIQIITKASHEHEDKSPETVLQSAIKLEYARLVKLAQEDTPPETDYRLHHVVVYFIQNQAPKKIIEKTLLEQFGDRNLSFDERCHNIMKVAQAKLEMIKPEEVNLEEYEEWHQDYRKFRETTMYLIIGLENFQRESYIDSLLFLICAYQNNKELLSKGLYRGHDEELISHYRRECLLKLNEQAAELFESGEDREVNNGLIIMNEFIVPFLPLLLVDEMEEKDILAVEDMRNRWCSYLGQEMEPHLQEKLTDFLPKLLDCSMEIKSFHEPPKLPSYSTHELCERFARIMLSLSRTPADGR
Procedure, shortened: as §1

USP28 = biological target: T3, USP28 (UniProt Q96RU2)
T3 sequence (whole entry): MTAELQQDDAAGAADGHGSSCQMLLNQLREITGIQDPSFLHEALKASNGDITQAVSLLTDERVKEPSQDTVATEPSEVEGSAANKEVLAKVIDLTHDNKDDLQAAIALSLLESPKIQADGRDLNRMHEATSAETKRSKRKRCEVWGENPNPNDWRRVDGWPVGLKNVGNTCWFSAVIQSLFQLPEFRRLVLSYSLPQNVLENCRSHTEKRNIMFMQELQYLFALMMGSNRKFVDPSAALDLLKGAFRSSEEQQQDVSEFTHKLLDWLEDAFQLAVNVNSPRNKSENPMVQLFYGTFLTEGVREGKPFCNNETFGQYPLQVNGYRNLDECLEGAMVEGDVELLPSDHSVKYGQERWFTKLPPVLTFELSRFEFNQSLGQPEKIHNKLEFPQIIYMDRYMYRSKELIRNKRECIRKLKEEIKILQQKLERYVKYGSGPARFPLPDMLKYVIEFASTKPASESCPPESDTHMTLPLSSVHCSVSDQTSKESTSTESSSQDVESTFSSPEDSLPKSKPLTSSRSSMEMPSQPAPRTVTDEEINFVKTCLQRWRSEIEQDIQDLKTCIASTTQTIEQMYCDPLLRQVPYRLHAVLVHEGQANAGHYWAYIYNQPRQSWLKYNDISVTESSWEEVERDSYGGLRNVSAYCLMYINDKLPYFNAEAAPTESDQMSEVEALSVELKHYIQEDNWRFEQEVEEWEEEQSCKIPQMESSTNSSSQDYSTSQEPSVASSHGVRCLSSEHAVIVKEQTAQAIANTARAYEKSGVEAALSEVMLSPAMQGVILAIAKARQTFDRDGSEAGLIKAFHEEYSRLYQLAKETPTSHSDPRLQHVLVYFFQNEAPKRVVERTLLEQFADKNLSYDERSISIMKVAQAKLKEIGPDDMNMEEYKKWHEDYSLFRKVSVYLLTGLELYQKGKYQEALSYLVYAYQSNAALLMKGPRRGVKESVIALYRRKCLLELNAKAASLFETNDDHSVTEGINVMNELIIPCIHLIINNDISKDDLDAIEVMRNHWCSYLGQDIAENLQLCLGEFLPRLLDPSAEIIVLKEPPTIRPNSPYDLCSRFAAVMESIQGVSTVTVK
Procedure, shortened: as §1

Measured: log2 ratio of Biotin-Ahx-Ub-VS probe labelling

USP24, sequence (Q9UPU5 whole entry): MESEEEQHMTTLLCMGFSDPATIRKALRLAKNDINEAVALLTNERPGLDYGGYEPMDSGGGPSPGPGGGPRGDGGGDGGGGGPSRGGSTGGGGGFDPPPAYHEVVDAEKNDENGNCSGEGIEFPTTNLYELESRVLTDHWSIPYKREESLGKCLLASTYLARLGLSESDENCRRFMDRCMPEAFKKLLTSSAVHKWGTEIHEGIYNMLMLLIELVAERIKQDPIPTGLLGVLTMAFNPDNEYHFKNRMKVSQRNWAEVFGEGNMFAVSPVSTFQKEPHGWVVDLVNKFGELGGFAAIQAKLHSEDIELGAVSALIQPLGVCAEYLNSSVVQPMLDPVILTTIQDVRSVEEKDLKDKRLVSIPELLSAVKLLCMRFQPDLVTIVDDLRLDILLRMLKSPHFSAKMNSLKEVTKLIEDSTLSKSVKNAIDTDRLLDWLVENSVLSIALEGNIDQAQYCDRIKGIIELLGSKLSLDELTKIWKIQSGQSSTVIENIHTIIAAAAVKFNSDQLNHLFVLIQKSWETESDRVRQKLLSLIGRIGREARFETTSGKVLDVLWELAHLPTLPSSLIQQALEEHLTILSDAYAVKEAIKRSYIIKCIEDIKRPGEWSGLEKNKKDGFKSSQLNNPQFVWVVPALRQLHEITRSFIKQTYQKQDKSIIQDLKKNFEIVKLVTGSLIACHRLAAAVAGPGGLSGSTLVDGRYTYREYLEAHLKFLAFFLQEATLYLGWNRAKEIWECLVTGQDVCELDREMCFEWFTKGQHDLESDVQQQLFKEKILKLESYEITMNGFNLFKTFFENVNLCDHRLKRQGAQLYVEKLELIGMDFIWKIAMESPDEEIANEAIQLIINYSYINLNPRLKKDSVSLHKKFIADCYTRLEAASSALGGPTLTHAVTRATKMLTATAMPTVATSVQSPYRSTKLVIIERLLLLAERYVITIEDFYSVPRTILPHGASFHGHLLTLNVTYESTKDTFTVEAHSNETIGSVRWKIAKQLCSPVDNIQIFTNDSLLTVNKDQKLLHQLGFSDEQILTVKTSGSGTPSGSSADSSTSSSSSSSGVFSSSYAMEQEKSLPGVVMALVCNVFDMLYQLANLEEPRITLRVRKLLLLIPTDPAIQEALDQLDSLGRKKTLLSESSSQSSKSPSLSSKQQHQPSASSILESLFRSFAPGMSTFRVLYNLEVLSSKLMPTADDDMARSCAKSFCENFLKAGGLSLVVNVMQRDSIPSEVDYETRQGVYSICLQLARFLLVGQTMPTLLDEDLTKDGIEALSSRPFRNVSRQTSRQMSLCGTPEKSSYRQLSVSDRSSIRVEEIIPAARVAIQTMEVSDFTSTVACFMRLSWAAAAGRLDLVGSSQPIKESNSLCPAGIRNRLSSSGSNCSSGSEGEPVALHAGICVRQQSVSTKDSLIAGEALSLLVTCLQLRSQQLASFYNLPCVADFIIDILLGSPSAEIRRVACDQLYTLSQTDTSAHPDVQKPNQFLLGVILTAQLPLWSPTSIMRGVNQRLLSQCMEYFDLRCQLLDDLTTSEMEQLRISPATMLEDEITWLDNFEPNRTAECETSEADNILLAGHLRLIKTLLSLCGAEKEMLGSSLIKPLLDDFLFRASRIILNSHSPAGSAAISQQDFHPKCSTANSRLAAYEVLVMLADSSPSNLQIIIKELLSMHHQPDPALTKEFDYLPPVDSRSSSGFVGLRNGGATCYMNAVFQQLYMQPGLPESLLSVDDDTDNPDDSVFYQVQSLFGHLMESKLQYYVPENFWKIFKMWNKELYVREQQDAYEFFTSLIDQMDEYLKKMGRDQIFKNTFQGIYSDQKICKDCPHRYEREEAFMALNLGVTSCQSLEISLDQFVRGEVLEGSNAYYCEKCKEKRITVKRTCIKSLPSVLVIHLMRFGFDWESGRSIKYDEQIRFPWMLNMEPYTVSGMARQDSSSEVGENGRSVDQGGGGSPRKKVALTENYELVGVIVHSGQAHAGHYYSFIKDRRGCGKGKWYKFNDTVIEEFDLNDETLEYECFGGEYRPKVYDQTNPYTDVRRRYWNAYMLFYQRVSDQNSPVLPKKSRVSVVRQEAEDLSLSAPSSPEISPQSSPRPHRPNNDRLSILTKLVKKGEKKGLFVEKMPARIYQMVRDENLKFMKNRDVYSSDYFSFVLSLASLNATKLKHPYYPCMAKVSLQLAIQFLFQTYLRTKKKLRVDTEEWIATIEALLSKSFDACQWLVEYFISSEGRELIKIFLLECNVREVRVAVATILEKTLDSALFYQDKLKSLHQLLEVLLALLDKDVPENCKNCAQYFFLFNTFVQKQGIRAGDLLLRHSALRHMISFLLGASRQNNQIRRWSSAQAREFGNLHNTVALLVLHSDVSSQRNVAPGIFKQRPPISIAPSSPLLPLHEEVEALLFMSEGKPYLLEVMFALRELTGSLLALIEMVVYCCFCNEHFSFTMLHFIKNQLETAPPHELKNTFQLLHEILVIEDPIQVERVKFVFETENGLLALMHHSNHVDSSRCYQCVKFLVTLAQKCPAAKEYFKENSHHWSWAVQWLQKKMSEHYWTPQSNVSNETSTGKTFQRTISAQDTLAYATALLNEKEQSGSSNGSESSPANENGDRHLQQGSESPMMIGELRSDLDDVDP

CNC(=O)C1(NC(=O)CCl)CCCCC1
inactive: USP19 0.162 | USP24 0.0556 | USP25 -0.118 | USP28 -0.181
